Measurements from the supplement of paper PMC10849652.
Targets with a hit are over-represented here; the source holds about 7,900 in all. About 0.6% of all pairs of compound and target were hits. Values without a mark were called inactive.

Experiments:
Experiment in all cases: log2 fold change, soluble protein after heating vs DMSO (PISA); higher = thermal stabilisation; K562 cells, 10 uM, 30 min; active = over 0.2 and 3.5 SD of the protein, either way, in both replicates (recomputed)
[1] = compound: NC(=O)Nc1cc(-c2cccc(F)c2)sc1C(=O)N[C@H]1CCCNC1
Summary of the method: (§1)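 Thermal stability values are relative to control samples and come from duplicates. They are expressed as log2 fold changes. For measurement, K562 cells (2×10^6 cells/mL) received 10 μM compound for 30 min, and aliquots were heated for 3 min over 48°C-58°C, pooled, and extracted at 4°C in PBS with 0.5% NP-40. Soluble protein, the supernatant after 21,000xg for 90 min, was quantified by TMTpro 16plex LC-MS/MS with equalised channel sums.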

[2] = compound: NC(=O)c1cnc(N[C@@H]2CCCC[C@@H]2N)nc1Nc1cccc(-n2nccn2)c1
Summary of the method: as §1

[3] = compound: NC1(c2ccc(-c3nc4ccn5c(=O)[nH]nc5c4cc3-c3ccccc3)cc2)CCC1
Summary of the method: as §1

[4] = compound: NCC(=O)Nc1ccc(-n2nc(C(F)(F)F)cc2-c2ccc3c(ccc4ccccc43)c2)cc1
Summary of the method: as §1

entinostat = compound: Nc1ccccc1NC(=O)c1ccc(CNC(=O)OCc2cccnc2)cc1 [entinostat]
Summary of the method: as §1

vorinostat = compound: O=C(CCCCCCC(=O)Nc1ccccc1)NO [vorinostat]
Summary of the method: as §1

citarinostat = compound: O=C(CCCCCCNC(=O)c1cnc(N(c2ccccc2)c2ccccc2Cl)nc1)NO [citarinostat]
Summary of the method: as §1

silmitasertib = compound: O=C(O)c1ccc2c(c1)nc(Nc1cccc(Cl)c1)c1ccncc12 [silmitasertib]
Summary of the method: as §1

[5] = compound: O=C1NC(=O)C(c2cnc3ccccn23)=C1c1cn2c3c(cc(F)cc13)CN(C(=O)N1CCCCC1)CC2
Summary of the method: as §1

[6] = compound: c1cc(OCCN2CCCCC2)cc(-c2n[nH]c3ccc(-c4nnc[nH]4)cc23)c1
Summary of the method: as §1

Chain of UniProt Q8TC07 (Q8TC07 whole entry, looked up): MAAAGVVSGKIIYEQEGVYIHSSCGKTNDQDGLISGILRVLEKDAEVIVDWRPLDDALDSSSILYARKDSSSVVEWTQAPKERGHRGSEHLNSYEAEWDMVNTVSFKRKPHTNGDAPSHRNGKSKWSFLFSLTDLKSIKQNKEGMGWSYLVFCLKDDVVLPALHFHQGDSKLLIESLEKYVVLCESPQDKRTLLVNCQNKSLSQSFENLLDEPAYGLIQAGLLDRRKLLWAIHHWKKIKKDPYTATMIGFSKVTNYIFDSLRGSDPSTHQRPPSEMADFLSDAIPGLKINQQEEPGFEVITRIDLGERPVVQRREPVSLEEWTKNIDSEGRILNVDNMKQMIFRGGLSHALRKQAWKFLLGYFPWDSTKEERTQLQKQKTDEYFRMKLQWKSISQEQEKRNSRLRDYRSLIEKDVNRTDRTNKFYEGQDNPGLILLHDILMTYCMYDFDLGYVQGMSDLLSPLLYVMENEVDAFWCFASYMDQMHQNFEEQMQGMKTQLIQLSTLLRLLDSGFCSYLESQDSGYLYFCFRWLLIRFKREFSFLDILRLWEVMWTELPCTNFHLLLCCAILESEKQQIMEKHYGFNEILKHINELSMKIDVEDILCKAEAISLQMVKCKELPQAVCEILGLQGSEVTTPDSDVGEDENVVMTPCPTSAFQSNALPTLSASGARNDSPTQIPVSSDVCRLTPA
Chain of UniProt Q9Y4R8 (Q9Y4R8 whole entry, looked up): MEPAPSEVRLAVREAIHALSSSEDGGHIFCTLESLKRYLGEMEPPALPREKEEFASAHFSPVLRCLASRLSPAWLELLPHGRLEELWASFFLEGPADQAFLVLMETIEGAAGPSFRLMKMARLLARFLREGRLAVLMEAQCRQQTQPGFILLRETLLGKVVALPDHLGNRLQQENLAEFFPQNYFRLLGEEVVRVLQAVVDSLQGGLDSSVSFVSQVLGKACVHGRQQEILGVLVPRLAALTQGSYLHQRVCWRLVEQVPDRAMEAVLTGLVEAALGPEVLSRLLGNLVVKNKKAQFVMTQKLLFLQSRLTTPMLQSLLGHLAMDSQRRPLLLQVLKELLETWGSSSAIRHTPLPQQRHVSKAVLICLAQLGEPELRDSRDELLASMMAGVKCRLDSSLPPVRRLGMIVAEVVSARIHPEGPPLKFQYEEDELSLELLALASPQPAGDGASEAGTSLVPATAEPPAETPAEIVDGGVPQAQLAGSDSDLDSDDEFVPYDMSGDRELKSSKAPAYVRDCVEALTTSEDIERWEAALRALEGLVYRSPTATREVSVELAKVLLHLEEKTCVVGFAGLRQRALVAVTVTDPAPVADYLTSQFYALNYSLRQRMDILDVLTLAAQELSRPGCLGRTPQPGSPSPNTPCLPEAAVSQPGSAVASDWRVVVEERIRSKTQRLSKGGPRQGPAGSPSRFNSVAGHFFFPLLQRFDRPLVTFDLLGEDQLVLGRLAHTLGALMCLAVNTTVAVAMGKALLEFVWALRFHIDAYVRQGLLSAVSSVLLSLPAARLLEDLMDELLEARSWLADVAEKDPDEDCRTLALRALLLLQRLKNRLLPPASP
Chain of UniProt Q16629 (Q16629 whole entry, looked up): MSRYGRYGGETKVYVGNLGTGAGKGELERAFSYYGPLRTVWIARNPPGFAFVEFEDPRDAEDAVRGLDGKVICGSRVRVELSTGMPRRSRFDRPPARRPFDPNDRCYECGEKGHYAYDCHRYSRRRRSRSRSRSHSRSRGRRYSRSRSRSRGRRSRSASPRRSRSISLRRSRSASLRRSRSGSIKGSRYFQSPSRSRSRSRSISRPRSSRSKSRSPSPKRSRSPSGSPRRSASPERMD
Chain of UniProt Q15796 (Q15796 whole entry, looked up): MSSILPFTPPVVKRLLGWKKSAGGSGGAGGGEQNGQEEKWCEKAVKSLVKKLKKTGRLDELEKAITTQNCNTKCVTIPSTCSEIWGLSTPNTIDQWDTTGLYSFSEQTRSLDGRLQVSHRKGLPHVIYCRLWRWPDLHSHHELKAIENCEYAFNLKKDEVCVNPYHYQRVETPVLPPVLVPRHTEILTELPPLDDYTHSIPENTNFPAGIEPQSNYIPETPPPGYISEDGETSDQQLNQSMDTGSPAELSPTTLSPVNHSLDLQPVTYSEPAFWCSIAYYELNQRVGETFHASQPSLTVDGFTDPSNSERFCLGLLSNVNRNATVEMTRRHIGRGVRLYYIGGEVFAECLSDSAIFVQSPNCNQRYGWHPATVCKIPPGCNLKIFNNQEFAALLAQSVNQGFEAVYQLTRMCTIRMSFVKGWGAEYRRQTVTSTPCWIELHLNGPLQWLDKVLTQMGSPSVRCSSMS
Chain of UniProt O14776 (O14776 whole entry, looked up): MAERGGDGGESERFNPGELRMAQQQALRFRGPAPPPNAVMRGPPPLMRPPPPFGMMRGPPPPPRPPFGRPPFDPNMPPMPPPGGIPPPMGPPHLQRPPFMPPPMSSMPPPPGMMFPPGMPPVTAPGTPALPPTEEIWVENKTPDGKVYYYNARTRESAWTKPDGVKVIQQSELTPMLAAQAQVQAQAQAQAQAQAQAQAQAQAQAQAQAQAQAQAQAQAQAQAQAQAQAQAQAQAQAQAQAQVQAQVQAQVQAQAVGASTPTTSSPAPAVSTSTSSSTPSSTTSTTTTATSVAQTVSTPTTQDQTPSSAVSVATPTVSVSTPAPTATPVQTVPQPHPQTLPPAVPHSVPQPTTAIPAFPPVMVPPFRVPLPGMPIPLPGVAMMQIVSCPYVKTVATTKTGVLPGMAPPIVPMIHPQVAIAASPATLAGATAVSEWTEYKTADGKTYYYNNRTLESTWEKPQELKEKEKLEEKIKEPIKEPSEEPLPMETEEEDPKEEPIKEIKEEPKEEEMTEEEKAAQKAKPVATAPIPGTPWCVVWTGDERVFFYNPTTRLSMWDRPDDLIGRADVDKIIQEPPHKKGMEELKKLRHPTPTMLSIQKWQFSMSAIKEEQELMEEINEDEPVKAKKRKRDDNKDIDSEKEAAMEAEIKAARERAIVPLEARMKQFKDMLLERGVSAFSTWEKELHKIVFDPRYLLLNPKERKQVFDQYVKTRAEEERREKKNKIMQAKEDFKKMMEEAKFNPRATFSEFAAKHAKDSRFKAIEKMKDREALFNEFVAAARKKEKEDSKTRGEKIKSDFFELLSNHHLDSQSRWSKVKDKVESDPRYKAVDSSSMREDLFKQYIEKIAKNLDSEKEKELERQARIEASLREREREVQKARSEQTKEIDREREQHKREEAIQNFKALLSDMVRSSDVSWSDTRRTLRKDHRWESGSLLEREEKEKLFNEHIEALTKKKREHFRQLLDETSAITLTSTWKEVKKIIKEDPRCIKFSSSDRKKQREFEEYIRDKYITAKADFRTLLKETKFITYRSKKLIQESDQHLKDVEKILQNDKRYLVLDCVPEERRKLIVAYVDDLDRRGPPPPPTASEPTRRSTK
Chain of UniProt Q6P1M0 (Q6P1M0 whole entry, looked up): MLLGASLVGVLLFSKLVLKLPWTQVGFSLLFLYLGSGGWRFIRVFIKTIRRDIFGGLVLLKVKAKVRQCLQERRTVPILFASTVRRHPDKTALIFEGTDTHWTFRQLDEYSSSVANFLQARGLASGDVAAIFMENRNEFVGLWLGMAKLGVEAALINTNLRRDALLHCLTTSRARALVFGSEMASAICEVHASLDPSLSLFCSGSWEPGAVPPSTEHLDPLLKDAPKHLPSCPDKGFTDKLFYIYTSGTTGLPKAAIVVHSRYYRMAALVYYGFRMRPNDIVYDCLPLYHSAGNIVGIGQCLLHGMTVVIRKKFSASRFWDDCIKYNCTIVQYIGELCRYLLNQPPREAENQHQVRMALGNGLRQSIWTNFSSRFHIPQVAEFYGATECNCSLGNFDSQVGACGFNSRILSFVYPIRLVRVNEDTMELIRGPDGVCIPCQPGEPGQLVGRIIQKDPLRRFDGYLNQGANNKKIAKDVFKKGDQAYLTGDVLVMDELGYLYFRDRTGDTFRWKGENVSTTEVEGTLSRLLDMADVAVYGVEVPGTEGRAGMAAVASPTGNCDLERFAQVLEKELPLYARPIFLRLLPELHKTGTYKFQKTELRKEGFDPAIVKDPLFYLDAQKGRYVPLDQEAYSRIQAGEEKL
Chain of UniProt Q9Y5X1 (Q9Y5X1 whole entry, looked up): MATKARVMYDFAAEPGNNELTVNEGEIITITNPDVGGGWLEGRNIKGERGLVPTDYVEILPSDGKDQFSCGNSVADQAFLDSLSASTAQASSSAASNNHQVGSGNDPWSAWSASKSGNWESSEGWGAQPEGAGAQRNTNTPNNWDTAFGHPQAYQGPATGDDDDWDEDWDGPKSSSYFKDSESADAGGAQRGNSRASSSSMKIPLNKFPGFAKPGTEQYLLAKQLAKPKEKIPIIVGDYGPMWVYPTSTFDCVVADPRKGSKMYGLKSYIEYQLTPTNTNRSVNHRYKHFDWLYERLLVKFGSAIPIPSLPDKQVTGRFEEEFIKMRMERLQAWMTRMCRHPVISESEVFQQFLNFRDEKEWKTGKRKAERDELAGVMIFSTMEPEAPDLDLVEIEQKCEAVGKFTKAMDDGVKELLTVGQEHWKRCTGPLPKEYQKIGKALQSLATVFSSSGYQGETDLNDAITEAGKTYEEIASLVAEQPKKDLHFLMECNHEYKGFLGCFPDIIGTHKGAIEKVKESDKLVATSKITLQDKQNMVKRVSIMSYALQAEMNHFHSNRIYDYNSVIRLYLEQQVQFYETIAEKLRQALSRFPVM
Chain of UniProt Q8WVK2 (Q8WVK2 whole entry, looked up): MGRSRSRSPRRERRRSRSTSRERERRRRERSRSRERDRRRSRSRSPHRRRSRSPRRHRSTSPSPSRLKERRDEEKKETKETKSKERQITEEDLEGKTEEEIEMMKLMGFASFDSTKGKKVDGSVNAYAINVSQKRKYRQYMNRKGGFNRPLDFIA

Target | log2 fold change [1] | log2 fold change [2] | log2 fold change [3] | log2 fold change [4] | log2 fold change (entinostat) | log2 fold change (vorinostat) | log2 fold change (citarinostat) | log2 fold change (silmitasertib) | log2 fold change [5] | log2 fold change [6]
SMAD2 (UniProt Q15796) | -0.184 | -0.064 | 0.005 | -0.039 | -0.103 | -0.051 | 0.034 | -0.073 | 0.009 | -0.018
SNRNP40 (UniProt Q96DI7) | 0.017 | -0.017 | 0.065 | -0.011 | -0.067 | -0.018 | -0.008 | 0.058 | 0.04 | -0.121
TELO2 (UniProt Q9Y4R8) | -0.039 | -0.1 | -0.207 | 0.037 | 0.039 | 0.137 | 0.009 | 0.067 | 0.117 | -0.075
SLC27A4 (UniProt Q6P1M0) | -0.086 | -0.043 | -0.034 | 0.016 | -0.024 | 0 | 0.043 | 0.022 | -0.073 | -0.1
TAOK1 (UniProt Q7L7X3) | -0.043 | -0.04 | -0.063 | -0.068 | -0.01 | 0.048 | 0 | -0.003 | -0.038 | -0.194
SPAG9 (UniProt O60271) | -0.042 | -0.13 | -0.123 | -0.055 | 0.034 | 0.023 | 0.01 | 0.038 | -0.014 | -0.024
TBRG4 (UniProt Q969Z0) | -0.103 | -0.172 | -0.58 | -0.255 | 0.214 | 0.201 | 0.128 | 0.074 | -0.191 | -0.086
SNX6 (UniProt Q9UNH7) | -0.027 | -0.376 (active) | -0.403 (active) | 0.007 | 0.075 | 0.15 | 0.064 | -0.142 | -0.003 | -0.087
TLK2 isoform 2 (UniProt Q86UE8) | -0.059 | 0.049 | -0.042 | -0.037 | 0.036 | 0.1 | 0.016 | 0.034 | -0.026 | -0.052
SNRNP27 (UniProt Q8WVK2) | 0.022 | -0.015 | -0.034 | -0.043 | -0.024 | -0.008 | -0.003 | 0.06 | 0.038 | -0.025
TAMM41 isoform 3 (UniProt Q96BW9) | 0.001 | -0.052 | -0.148 | -0.059 | 0.022 | 0.023 | 0.013 | -0.004 | -0.125 | -0.043
STAT3 (UniProt P40763) | -0.001 | -0.047 | -0.2 | -0.092 | 0.089 | 0.101 | 0.062 | 0.103 | -0.036 | -0.016
SSRP1 (UniProt Q08945) | -0.017 | -0.012 | -0.078 | 0.003 | 0.007 | 0.059 | 0.155 | 0.007 | -0.171 | -0.013
SUOX (UniProt P51687) | -0.031 | -0.022 | 0.025 | -0.005 | -0.014 | -0.124 | -0.017 | -0.021 | -0.027 | 0.014
TBC1D15 isoform 3 (UniProt Q8TC07) | -0.013 | -0.086 | -0.202 | -0.033 | 0.118 | 0.101 | 0.036 | 0.071 | -0.008 | -0.059
TCERG1 (UniProt O14776) | -0.026 | -0.075 | -0.123 | -0.112 | 0.159 | 0.129 | 0.129 | 0.022 | -0.153 | 0
TBC1D9B (UniProt Q66K14) | -0.194 | -0.095 | -0.07 | -0.012 | -0.085 | -0.034 | 0.173 | 0.021 | -0.176 | -0.13
SNX2 (UniProt O60749) | -0.001 | -0.204 | -0.146 | 0 | 0.092 | 0.093 | 0.062 | -0.068 | -0.044 | -0.082
SRSF7 (UniProt Q16629) | 0 | 0.13 | 0.525 | 0.027 | -0.079 | 0 | -0.132 | -0.144 | 0.357 | -0.33
SPTBN1 (UniProt Q01082) | -0.051 | -0.04 | -0.041 | -0.016 | 0.011 | 0.026 | -0.009 | 0.127 | 0.009 | -0.007
SNX9 (UniProt Q9Y5X1) | -0.013 | -0.022 | -0.102 | -0.055 | 0.037 | 0.058 | 0.024 | 0.033 | -0.065 | -0.067
SMARCA5 (UniProt O60264) | -0.084 | -0.121 | -0.095 | -0.01 | 0.097 | 0.204 | -0.094 | 0.028 | -0.034 | 0.03
SYNE1 (UniProt Q8NF91) | -0.006 | -0.031 | -0.008 | 0.04 | -0.027 | 0.114 | 0.106 | -0.03 | -0.244 | 0.006
SLC25A39 (UniProt Q9BZJ4) | 0.059 | -0.183 | -0.345 | -0.105 | 0.061 | -0.05 | -0.015 | 0.023 | 0.073 | 0.223
SLC38A7 (UniProt Q9NVC3) | -0.017 | 0.002 | -0.299 | 0.197 | -0.066 | 0.11 | 0.085 | 0.022 | -0.107 | -0.004
SLC7A6 (UniProt Q92536) | -0.07 | 0.089 | 0.06 | -0.017 | -0.029 | -0.003 | 0.026 | 0.007 | -0.135 | -0.049
TEX264 (UniProt Q9Y6I9) | 0.548 (active) | -0.001 | 0.215 | -0.033 | 0.006 | -0.012 | -0.054 | 0.02 | -0.093 | 0.515
STAT6 (UniProt P42226) | -0.07 | -0.065 | -0.041 | -0.268 | 0.044 | 0.108 | 0.061 | 0.041 | -0.047 | 0.03
SPECC1 (UniProt Q5M775) | -0.126 | -0.053 | -0.124 | -0.132 | -0.007 | 0 | -0.213 | 0.08 | -0.06 | -0.091
TAX1BP1 (UniProt Q86VP1) | 0.028 | -0.062 | -0.202 | -0.102 | -0.013 | -0.183 | 0.061 | 0.042 | -0.011 | -0.081
